Screens as filed in PubChem.
Most compounds without a hit are left out; they make up all but 5.7% or so of the library.
D3 ag: qHTS of D3 Dopamine Receptor Agonist: qHTS; D(3) dopamine receptor (Homo sapiens), P35462; D3R DiscoveRx beta-arrestin cells, luminescence, 90 min; max activation, %; actives 0.58% (n = 410,000); AID 652048, 2013; in the data active = max activation above about 30%; note: 0% is about no effect
Target sequence (P35462 whole entry, looked up): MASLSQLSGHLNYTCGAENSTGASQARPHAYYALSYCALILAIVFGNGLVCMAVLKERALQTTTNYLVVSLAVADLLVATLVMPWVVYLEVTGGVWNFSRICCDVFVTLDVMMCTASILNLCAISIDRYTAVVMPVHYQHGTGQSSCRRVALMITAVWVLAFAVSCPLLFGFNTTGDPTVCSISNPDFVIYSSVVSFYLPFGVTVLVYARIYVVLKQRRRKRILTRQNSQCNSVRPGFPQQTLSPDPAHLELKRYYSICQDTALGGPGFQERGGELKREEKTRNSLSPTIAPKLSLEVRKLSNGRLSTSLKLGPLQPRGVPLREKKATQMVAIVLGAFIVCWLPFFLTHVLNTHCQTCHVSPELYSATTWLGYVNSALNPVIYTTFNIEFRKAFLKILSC
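Cells at 1500/well, incubated overnight, then treated with pinned compounds (dopamine as control) for 90 min at 37 degrees C. DiscoveRx reagent added for 30 - 60 minutes at room temperature; luminescence read.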
GLP-1R agonist: qHTS of GLP-1 Receptor Agonists; Glucagon-like peptide 1 receptor (Homo sapiens), P43220; HEK293 GLP-1R CRE-luciferase, luminescence, 4-6 h; cells express a hypersensitive GLP-1R form; Potency, µM (doses to about 45.6 µM), for inactives: at the top dose activation, actives largely listed as activators; actives 0.007% (n = 380,000); AID 624172, 2012; note: potency is the fitted concentration of half-maximal effect; % of control where 0% means no effect
GLP1R cytotox: qHTS of GLP-1 Receptor Inverse Agonists: Cytotox Screen. HEK293 cAMP-luciferase reporter cells, luminescence, 24 h. Potency, µM (highest dose often 38.3 µM), without a hit: at the highest dose activity change, negative = inhibition, actives largely listed as inhibitors. actives 0.13% (n = 410,000);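 note: loss of luciferase light is scored as toxicity; potency is the fitted concentration of half-maximal effect; % is set by controls: 0 for no effect and ±100 for the full control effect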
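Luminescence readout: signal drop marks cytotoxicity. Plated cells grew 12 h at 37 °C, 5% CO2, received 23 nL compound for 24 h, then got luciferase reagent, read after 12 min at RT.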
GLP-1R inv ag: qHTS of GLP-1 Receptor Inverse Agonists (Inhibition Mode); Glucagon-like peptide 1 receptor (Homo sapiens), P43220; HEK293 GLP-1R CRE-luciferase, luminescence, 24 h; GLP-1R form is constitutively active; Potency, µM (doses to about 38.3 µM), inactives show top-dose activity change, negative = inhibition, most hits filed as inhibitors; actives 1.6% (n = 410,000); note: potency is the fitted concentration of half-maximal effect; % is set by controls: 0 for no effect and ±100 for the full control effect; nearly all actives have a fitted effect of over 55% in size
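Readout was luciferase luminescence, measured 12 min after detection reagent at room temperature. Beforehand, GLP-1R reporter HEK293 cells had sat 12 h, then received compounds for 24 hr at 37 deg C.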
ClpP mod: qHTS Assay for Activators of ClpP | ATP-dependent Clp protease proteolytic subunit (Bacillus subtilis (strain 168)), P80244 | purified B. subtilis ClpP, FRET peptide cleavage, 20 min | Potency, µM (titrated, usually from 57.5 µM), without a hit: top-dose activity change, negative = active | actives 1.9% (n = 340,000) | AID 651965, 2013; active = well fitted falling curve with a large enough effect; inconclusive = small, poorly fitted or top-dose-only effect; inactive = no such curve, though single readings can be large or run the other way; note: potency is the fitted concentration of half-maximal effect; the source files actives as falling curves though it sought activators and does not explain the sign; nearly all actives have a fitted effect of over 65% in size
Target sequence (P80244 whole entry, looked up): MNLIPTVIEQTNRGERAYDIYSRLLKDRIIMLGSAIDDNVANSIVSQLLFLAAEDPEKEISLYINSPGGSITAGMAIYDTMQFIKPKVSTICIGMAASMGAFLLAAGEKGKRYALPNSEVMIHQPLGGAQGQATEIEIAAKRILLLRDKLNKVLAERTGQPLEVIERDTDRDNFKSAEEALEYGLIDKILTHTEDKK
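FRET quenching reversal measured ClpP activation: 10 microg/mL B. subtilis ClpP at pH 8 with the FRET-FV decapeptide, read at 430 nm after 320 nm excitation. The 20-min minus 0-min signal was scaled between DMSO/no-enzyme wells and ADEP (5.8 microM final).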
D3 antag: qHTS of D3 Dopamine Receptor Antagonist: qHTS. max response, negative = inhibition, %. D3R cells, DiscoveRx beta-arrestin luminescence, antagonist mode; active compounds read low. actives 2.5% (n = 360,000). D(3) dopamine receptor (Homo sapiens), P35462; in the data active = max response below about -50%; inconclusive = no clear call, values can overlap the other calls; note: % is set by controls: 0 for no effect and ±100 for the full control effect
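Cells plated overnight at 1500 cells/well, then exposed to library compounds with dopamine controls for 90 minutes at 37 degrees C. DiscoveRx reagent added for 30–60 minutes at room temperature; luminescence read, quantitative HTS format.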
An asterisk follows results filed as active; i = inactive; ? = inconclusive; . = no result given; [ ] = another dose, or the depositor's remark. Unless noted, calls come from the whole dose curve; as a rule, active = well fitted curve in the direction sought with a large enough effect; inconclusive = small, poorly fitted or top-dose-only effect, or another doubt; inactive = no such curve, though single readings can be large; an effect the other way counts as inactive or inconclusive.

SMILES	D3 ag	GLP-1R agonist	GLP1R cytotox	GLP-1R inv ag	ClpP mod	D3 antag
COc1ccc(S(=O)(=O)N2CCCCCC2)cc1NC(=O)CCNC(=O)c1ccccc1Cl	1	1%	1%	7%	0%	15
Cn1cnc([N+](=O)[O-])c1S(=O)(=O)Oc1cccc2ccccc12	-35	-11%	?	?	.	-97*
CCc1ccc(CNC(=O)CN2C(=O)c3cccnc3Oc3ccc(Cl)cc32)cc1	7	.	-2%	?	-4%	.
O=C(O)CC(C(=O)O)c1cn(Cc2ccccc2)c2ccccc12 (stereo unspecified)	2	-15%	-9%	-27%	28µM*	0
COc1ccc(CN2CCN(CCCCOc3ccc(Cl)cc3)CC2)c(OC)c1OC	-4	3%	-25%	7.9µM*	.	?
CC(C)Cn1c(SCc2nc3ccccc3c(=O)[nH]2)nc2ccccc2c1=O	46*	14%	-8%	9%	1%	14
CC(=O)n1c2ccccc2c2nc3ccccc3nc21	11	24%	2%	5%	-18%	0
COc1ccccc1/C=C/C=C(\C#N)C(=O)NC(C)c1ccccc1 (stereo unspecified)	-10	13%	?	11µM*	.	-18
CC(=O)N(O)c1ccc(/C=C2\C=Cc3ccccc32)cc1	.	.	.	.	1%	.
CCOC(=O)c1cc(C#N)c(N2CCN(C)CC2)nc1-c1ccccc1	-23	21%	-3%	?	.	-69*
COC(=O)C[C@@H]1C=C[C@@H](NC(=O)c2ccccc2F)[C@@H](CO)O1	4	.	2%	1%	-1%	9
Cc1c(C)n(Cc2ccccc2)c2ccc(C(=O)NCCc3ccccc3Cl)cc12	-14	.	1%	10µM*	16µM*	.
CC(C)c1ccc(/C=C/C(=O)NC(=S)Nc2ccc(CN3CCOCC3)cc2)cc1	0	-1%	10µM*	?	.	-9
O=C(c1ccco1)N1CCC(c2nc3c(nnn3Cc3c(Cl)cccc3Cl)c(=O)[nH]2)CC1	5	16%	-16%	10%	.	10
Cn1nnnc1SCc1ccc(C(=O)Nc2nccs2)cc1	14	-8%	0%	0%	2%	-15
CCOC(=O)CNc1c(-c2ccc(F)cc2)nc2cnccn12	0	13%	i	0%	25µM*	-9
Fc1ccc(CNc2nc(-c3ccccc3)cc(C(F)(F)F)n2)cc1	-6	-3%	-3%	?	?	.
Cc1cc(=O)oc2cc(OC(C)C(=O)N3CCOCC3)ccc12 (stereo unspecified)	-5	-7%	8%	6%	14µM*	?
N#Cc1ncc(Br)cn1	.	.	.	.	1%	.
CC(C)NC(=O)Nc1ccc2c(c1)C(=O)N([C@H](C)CO)C[C@H](C)[C@@H](CN(C)Cc1ccc(C(F)(F)F)cc1)OCCCC[C@H](C)O2	-3	2%	-27%	10µM*	1%	19
Nc1c(S(=O)(=O)c2cccc(Cl)c2)c2nc3ccccc3nc2n1CCN1CCOCC1	-1	?	7%	?	32µM*	22
CC(C)Cc1ccc(/C=C/C(=O)N2CCOCC2)cc1	-12	13%	9%[0.307 µM]	-14%[0.307 µM]	-1%	-5
COc1ccc(C(=O)CCC(=O)N2CCN(c3cccc(Cl)c3)CC2)cc1	-1	-3%	-5%	?	-3%	17
COc1ccc(-c2cn[nH]c2-c2ccc(OC)cc2O)cc1	5	-2%	?	10µM*	.	10
COc1ccccc1N(CC(=O)N1CCC(C)CC1)S(=O)(=O)c1ccc(C)cc1	-3	0%	4%	2%	1%	.
SMILES	D3 ag	GLP-1R agonist	GLP1R cytotox	GLP-1R inv ag	ClpP mod	D3 antag
Cc1cc(C)c(C)c(OCC(=O)Nc2ccc(S(=O)(=O)Nc3nc(C)cc(C)n3)cc2)c1	8	.	5%	-21%	-3%	.
Nc1c2c(nc3ccn(-c4ccccc4)c(=O)c13)CCCCC2	-9	10%	-6%	-23%	28µM*	-26
CCC(CC)C(=O)N(C)c1c(C)nc2c(OCc3cccc(Cl)c3)cccn12	-3	-4%	1%	?	0%	-62*
COc1cccc2c1Oc1ncccc1N(C(=O)Nc1ccc(F)c(Cl)c1)C2	-4	.	1%	8%	-9%	.
Cc1ccc(N2CCN(CC3CC=CCC3)CC2)cc1 (stereo unspecified)	-39	-12%	6%	0%	-2%	-141*
CC(C)c1ccc(NC(=O)CSc2nnc(-c3ccccn3)n2C)cc1	1	0%	-2%	-17%	28µM*	0
COc1ccc(CCNC(=O)CSc2ccc3ccccc3c2)cc1OC	-23	1%	15%	-13%	1%	12
COCCCNC(=O)c1ccc(Cn2c(=O)c3ccccc3n(Cc3c(C)cc(C)cc3C)c2=O)cc1	-14	1%	1%	1%	-3%	.
CCOC(=O)c1ccccc1NC(=O)CSc1nc2ncccc2[nH]1	9	.	7%	3%	0%	.
Cc1ccc(COc2ccsc2-c2n[nH]c(=S)n2C)cc1	6	-9%	-14%	10%	-1%	48
O=C(COC(=O)c1cc(=O)[nH]c2ccccc12)NC1CCCC1	-5	3%	-2%	-7%	.	-7
O=C(Nc1ccccc1C(=O)O)c1ccc(NC(=O)c2ccc(Br)o2)cc1	115*	-7%	4%	0%	-1%	44
CCOc1cccc(OCCCNCCCOC)c1	-5	-10%	-2%	6%	1%	-59*
Cc1ccc(S(=O)(=O)N2CCOCC2)cc1C(=O)Nc1ccccc1C(=O)O	26	.	0%	8%	-1%	.
COc1ccc(C)cc1NC(=O)CN1CCN(C/C=C/c2ccccc2)CC1	-1	16%	-1%	-3%	-2%	-70*
C[C@H]1CN([C@@H](C)CO)C(=O)c2cc(Br)cnc2O[C@H]1CN(C)Cc1ccccc1C(=O)O	2	-4%	-18%	-7%	-1%	13
